# The supplement of paper PMC4466140
# How the values were obtained:
# Assay in all cases: SPOT peptide array binding signal intensity (averaged, normalized) (arbitrary units (background-subtracted, floor 0; scale differs between SH3 domains)); higher = stronger binding of the SH3 domain to the peptide
# AgAbp1 = target: AgAbp1
# Procedure: (§1)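 GST-tagged SH3 domains from S. cerevisiae (Sc), A. gossypii (Ag), C. albicans (Ca) and S. pombe (Sp) were incubated at 10 ug/ml overnight at 4 C on cellulose SPOT membranes carrying 292 synthetic 15-mer peptides mined from the S. cerevisiae proteome (cysteines replaced by serines). Binding was detected with anti-GST antibody, HRP secondary and chemiluminescence, quantified with Genespotter, and reported as normalized spot intensities averaged over biological replicates.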
# AgBbc1 = target: AgBbc1
# Procedure: as §1
# AgBem1-D1 = target: AgBem1-D1
# Procedure: as §1
# AgBzz1-D1 = target: AgBzz1-D1
# Procedure: as §1
# AgBzz1-D2 = target: AgBzz1-D2
# Procedure: as §1
# AgCyk3 = target: AgCyk3
# Procedure: as §1
# AgFus1 = target: AgFus1
# Procedure: as §1
# AgHof1 = target: AgHof1
# Procedure: as §1
# AgHse1 = target: AgHse1
# Procedure: as §1
# AgLsb1 = target: AgLsb1
# Procedure: as §1
# AgLsb4 = target: AgLsb4
# Procedure: as §1
# AgMyo5 = target: AgMyo5
# Procedure: as §1
# AgNbp2 = target: AgNbp2
# Procedure: as §1
# AgRvs167 = target: AgRvs167
# Procedure: as §1
# AgSho1 = target: AgSho1
# Procedure: as §1
# AgSla1-D1-D2 = target: AgSla1-D1-D2
# Procedure: as §1
# AgSla1-D3 = target: AgSla1-D3
# Procedure: as §1
# CaAbp1-D1 = target: CaAbp1-D1
# Procedure: as §1
# CaAbp1-D2 = target: CaAbp1-D2
# Procedure: as §1
# CaBbc1 = target: CaBbc1
# Procedure: as §1
# CaBem1-D1 = target: CaBem1-D1
# Procedure: as §1
# CaBzz1-D1 = target: CaBzz1-D1
# Procedure: as §1
# CaBzz1-D2 = target: CaBzz1-D2
# Procedure: as §1
# CaCyk3 = target: CaCyk3
# Procedure: as §1
# CaFus1 = target: CaFus1
# Procedure: as §1
# CaHof1 = target: CaHof1
# Procedure: as §1
# CaHse1 = target: CaHse1
# Procedure: as §1
# CaLsb1 = target: CaLsb1
# Procedure: as §1
# CaLsb4 = target: CaLsb4
# Procedure: as §1
# CaMyo5 = target: CaMyo5
# Procedure: as §1
# CaNbp2 = target: CaNbp2
# Procedure: as §1
# CaRvs167 = target: CaRvs167
# Procedure: as §1
# CaRvs167-3 = target: CaRvs167-3
# Procedure: as §1
# CaSho1 = target: CaSho1
# Procedure: as §1
# CaSla1-D1-D2 = target: CaSla1-D1-D2
# Procedure: as §1
# CaSla1-D3 = target: CaSla1-D3
# Procedure: as §1
# ScAbp1 = target: ScAbp1
# Procedure: as §1
# ScBbc1 = target: ScBbc1
# Procedure: as §1
# ScBem1-D1 = target: ScBem1-D1
# Procedure: as §1
# ScBzz1-D1 = target: ScBzz1-D1
# Procedure: as §1
# ScBzz1-D2 = target: ScBzz1-D2
# Procedure: as §1
# ScCyk3 = target: ScCyk3
# Procedure: as §1
# ScFus1 = target: ScFus1
# Procedure: as §1
# ScHof1 = target: ScHof1
# Procedure: as §1
# ScHse1 = target: ScHse1
# Procedure: as §1
# ScLsb1 = target: ScLsb1
# Procedure: as §1
# ScLsb2 = target: ScLsb2
# Procedure: as §1
# ScLsb3 = target: ScLsb3
# Procedure: as §1
# ScLsb4 = target: ScLsb4
# Procedure: as §1
# ScMyo3 = target: ScMyo3
# Procedure: as §1
# ScMyo5 = target: ScMyo5
# Procedure: as §1
# ScNbp2 = target: ScNbp2
# Procedure: as §1
# ScPex13 = target: ScPex13
# Procedure: as §1
# ScRvs167 = target: ScRvs167
# Procedure: as §1
# ScSho1 = target: ScSho1
# Procedure: as §1
# ScSla1-D1-D2 = target: ScSla1-D1-D2
# Procedure: as §1
# ScSla1-D3 = target: ScSla1-D3
# Procedure: as §1
# SpAbp1-D1 = target: SpAbp1-D1
# Procedure: as §1
# SpBbc1 = target: SpBbc1
# Procedure: as §1
# SpBzz1-D1 = target: SpBzz1-D1
# Procedure: as §1
# SpBzz1-D2 = target: SpBzz1-D2
# Procedure: as §1
# SpCyk3 = target: SpCyk3
# Procedure: as §1
# SpHof1 = target: SpHof1
# Procedure: as §1
# SpHof1-2 = target: SpHof1-2
# Procedure: as §1
# SpHof1-3 = target: SpHof1-3
# Procedure: as §1
# SpHse1 = target: SpHse1
# Procedure: as §1
# SpLsb1 = target: SpLsb1
# Procedure: as §1
# SpLsb4 = target: SpLsb4
# Procedure: as §1
# SpMyo1 = target: SpMyo1
# Procedure: as §1
# SpNbp2 = target: SpNbp2
# Procedure: as §1
# SpPex13 = target: SpPex13
# Procedure: as §1
# SpRvs167 = target: SpRvs167
# Procedure: as §1
# SpSla1-D1-D2 = target: SpSla1-D1-D2
# Procedure: as §1
# SpSla1-D3 = target: SpSla1-D3
# Procedure: as §1
binder,measurement,setting,value
RLPAPPPPPRRGPAP,SPOT peptide array binding signal intensity,AgAbp1,51.5
same,SPOT peptide array binding signal intensity,AgBbc1,909
same,SPOT peptide array binding signal intensity,AgBem1-D1,140
same,SPOT peptide array binding signal intensity,AgBzz1-D1,624
same,SPOT peptide array binding signal intensity,AgBzz1-D2,154
same,SPOT peptide array binding signal intensity,AgCyk3,3
same,SPOT peptide array binding signal intensity,AgFus1,6
same,SPOT peptide array binding signal intensity,AgHof1,112
same,SPOT peptide array binding signal intensity,AgHse1,28.5
same,SPOT peptide array binding signal intensity,AgLsb1,5.25
same,SPOT peptide array binding signal intensity,AgLsb4,412
same,SPOT peptide array binding signal intensity,AgMyo5,550
same,SPOT peptide array binding signal intensity,AgNbp2,7.5
same,SPOT peptide array binding signal intensity,AgRvs167,123
same,SPOT peptide array binding signal intensity,AgSho1,4
same,SPOT peptide array binding signal intensity,AgSla1-D1-D2,5
same,SPOT peptide array binding signal intensity,AgSla1-D3,10
same,SPOT peptide array binding signal intensity,CaAbp1-D1,150
same,SPOT peptide array binding signal intensity,CaAbp1-D2,17
same,SPOT peptide array binding signal intensity,CaBbc1,770
same,SPOT peptide array binding signal intensity,CaBem1-D1,1820
same,SPOT peptide array binding signal intensity,CaBzz1-D1,3030
same,SPOT peptide array binding signal intensity,CaBzz1-D2,1540
same,SPOT peptide array binding signal intensity,CaCyk3,326
same,SPOT peptide array binding signal intensity,CaFus1,26.5
same,SPOT peptide array binding signal intensity,CaHof1,39
same,SPOT peptide array binding signal intensity,CaHse1,5.25
same,SPOT peptide array binding signal intensity,CaLsb1,≤ 0
same,SPOT peptide array binding signal intensity,CaLsb4,560
same,SPOT peptide array binding signal intensity,CaMyo5,19.5
same,SPOT peptide array binding signal intensity,CaNbp2,63.5
same,SPOT peptide array binding signal intensity,CaRvs167,223
same,SPOT peptide array binding signal intensity,CaRvs167-3,9.25
same,SPOT peptide array binding signal intensity,CaSho1,11
same,SPOT peptide array binding signal intensity,CaSla1-D1-D2,2140
same,SPOT peptide array binding signal intensity,CaSla1-D3,20.2
same,SPOT peptide array binding signal intensity,ScAbp1,53
same,SPOT peptide array binding signal intensity,ScBbc1,198
same,SPOT peptide array binding signal intensity,ScBem1-D1,3.5
same,SPOT peptide array binding signal intensity,ScBzz1-D1,222
same,SPOT peptide array binding signal intensity,ScBzz1-D2,47.5
same,SPOT peptide array binding signal intensity,ScCyk3,5
same,SPOT peptide array binding signal intensity,ScFus1,≤ 0
same,SPOT peptide array binding signal intensity,ScHof1,175
same,SPOT peptide array binding signal intensity,ScHse1,173
same,SPOT peptide array binding signal intensity,ScLsb1,27.2
same,SPOT peptide array binding signal intensity,ScLsb2,5.5
same,SPOT peptide array binding signal intensity,ScLsb3,832
same,SPOT peptide array binding signal intensity,ScLsb4,413
same,SPOT peptide array binding signal intensity,ScMyo3,881
same,SPOT peptide array binding signal intensity,ScMyo5,795
same,SPOT peptide array binding signal intensity,ScNbp2,30.5
same,SPOT peptide array binding signal intensity,ScPex13,502
same,SPOT peptide array binding signal intensity,ScRvs167,795
same,SPOT peptide array binding signal intensity,ScSho1,188
same,SPOT peptide array binding signal intensity,ScSla1-D1-D2,3480
same,SPOT peptide array binding signal intensity,ScSla1-D3,3.5
same,SPOT peptide array binding signal intensity,SpAbp1-D1,69
same,SPOT peptide array binding signal intensity,SpBbc1,20
same,SPOT peptide array binding signal intensity,SpBzz1-D1,4030
same,SPOT peptide array binding signal intensity,SpBzz1-D2,64.8
same,SPOT peptide array binding signal intensity,SpCyk3,57
same,SPOT peptide array binding signal intensity,SpHof1,115
same,SPOT peptide array binding signal intensity,SpHof1-2,166
same,SPOT peptide array binding signal intensity,SpHof1-3,1070
same,SPOT peptide array binding signal intensity,SpHse1,2.25
same,SPOT peptide array binding signal intensity,SpLsb1,12.2
same,SPOT peptide array binding signal intensity,SpLsb4,1800
same,SPOT peptide array binding signal intensity,SpMyo1,510
same,SPOT peptide array binding signal intensity,SpNbp2,12
same,SPOT peptide array binding signal intensity,SpPex13,≤ 0
same,SPOT peptide array binding signal intensity,SpRvs167,1170
same,SPOT peptide array binding signal intensity,SpSla1-D1-D2,339
same,SPOT peptide array binding signal intensity,SpSla1-D3,≤ 0
LSKRLPLRFPEHTSS,SPOT peptide array binding signal intensity,AgAbp1,48
same,SPOT peptide array binding signal intensity,AgBbc1,5.5
same,SPOT peptide array binding signal intensity,AgBem1-D1,≤ 0
same,SPOT peptide array binding signal intensity,AgBzz1-D1,9
same,SPOT peptide array binding signal intensity,AgBzz1-D2,17
same,SPOT peptide array binding signal intensity,AgCyk3,≤ 0
same,SPOT peptide array binding signal intensity,AgFus1,102
same,SPOT peptide array binding signal intensity,AgHof1,67.5
same,SPOT peptide array binding signal intensity,AgHse1,234
same,SPOT peptide array binding signal intensity,AgLsb1,5.5
same,SPOT peptide array binding signal intensity,AgLsb4,53.5
same,SPOT peptide array binding signal intensity,AgMyo5,≤ 0
same,SPOT peptide array binding signal intensity,AgNbp2,10
same,SPOT peptide array binding signal intensity,AgRvs167,1.33
same,SPOT peptide array binding signal intensity,AgSho1,17
same,SPOT peptide array binding signal intensity,AgSla1-D1-D2,2
same,SPOT peptide array binding signal intensity,AgSla1-D3,≤ 0
same,SPOT peptide array binding signal intensity,CaAbp1-D1,462
same,SPOT peptide array binding signal intensity,CaAbp1-D2,220
same,SPOT peptide array binding signal intensity,CaBbc1,27.2
same,SPOT peptide array binding signal intensity,CaBem1-D1,10
same,SPOT peptide array binding signal intensity,CaBzz1-D1,22
same,SPOT peptide array binding signal intensity,CaBzz1-D2,60.8
same,SPOT peptide array binding signal intensity,CaCyk3,4
same,SPOT peptide array binding signal intensity,CaFus1,402
same,SPOT peptide array binding signal intensity,CaHof1,0.75
same,SPOT peptide array binding signal intensity,CaHse1,81
same,SPOT peptide array binding signal intensity,CaLsb1,1
same,SPOT peptide array binding signal intensity,CaLsb4,136
same,SPOT peptide array binding signal intensity,CaMyo5,≤ 0
same,SPOT peptide array binding signal intensity,CaNbp2,63.5
same,SPOT peptide array binding signal intensity,CaRvs167,15.2
same,SPOT peptide array binding signal intensity,CaRvs167-3,15.8
same,SPOT peptide array binding signal intensity,CaSho1,212
same,SPOT peptide array binding signal intensity,CaSla1-D1-D2,≤ 0
same,SPOT peptide array binding signal intensity,CaSla1-D3,1
same,SPOT peptide array binding signal intensity,ScAbp1,63.5
same,SPOT peptide array binding signal intensity,ScBbc1,≤ 0
same,SPOT peptide array binding signal intensity,ScBem1-D1,23.5
same,SPOT peptide array binding signal intensity,ScBzz1-D1,10.5
same,SPOT peptide array binding signal intensity,ScBzz1-D2,17
same,SPOT peptide array binding signal intensity,ScCyk3,61
same,SPOT peptide array binding signal intensity,ScFus1,81
same,SPOT peptide array binding signal intensity,ScHof1,4.25
same,SPOT peptide array binding signal intensity,ScHse1,532
same,SPOT peptide array binding signal intensity,ScLsb1,4
same,SPOT peptide array binding signal intensity,ScLsb2,≤ 0
same,SPOT peptide array binding signal intensity,ScLsb3,492
same,SPOT peptide array binding signal intensity,ScLsb4,10.5
same,SPOT peptide array binding signal intensity,ScMyo3,≤ 0
same,SPOT peptide array binding signal intensity,ScMyo5,≤ 0
same,SPOT peptide array binding signal intensity,ScNbp2,50
same,SPOT peptide array binding signal intensity,ScPex13,≤ 0
same,SPOT peptide array binding signal intensity,ScRvs167,231
same,SPOT peptide array binding signal intensity,ScSho1,952
same,SPOT peptide array binding signal intensity,ScSla1-D1-D2,6
same,SPOT peptide array binding signal intensity,ScSla1-D3,4.75
same,SPOT peptide array binding signal intensity,SpAbp1-D1,228
same,SPOT peptide array binding signal intensity,SpBbc1,1.5
same,SPOT peptide array binding signal intensity,SpBzz1-D1,132
